# PubChem BioAssay AID2314 (National Center for Advancing Translational Sciences (NCATS), 2010)
# Several values for one entry are separate records, joined by “and”; a condition that tells them apart may be missing. Identical values can stand only once. Screen size: about 300,000 compounds; about 37,000 (12%) were called active. Rule as the data show it: active = max response mostly above about 13% (no sharp cut-off); inactive = mostly below about 14%. The sample as a whole holds a higher share of actives than the screen did.
# Assay: Cycloheximide Counterscreen for Small Molecule Inhibitors of Shiga Toxin; also: read at 38.3 µM for the half of the compounds with a filed dose; 0% is about no effect
# Details: cell reporter, cycloheximide protein synthesis inhibition counterscreen; stronger effect = higher value
row,SMILES,max response
1,CCCCCNC(=O)C1c2ccccc2Oc2ccccc21,-1.28% (inactive)
2,Cc1cccc(C)c1NC(=O)CS(=O)CC(=O)N1CCN(c2ccccc2)CC1 (configuration not stated),-5.35% (inactive)
3,C/C(=N/OC(=O)c1ccc(Br)cc1)c1ccc(C)cc1,4.97% (inactive)
4,CC(C)c1ccc(NC2CCCN(C(=O)c3ccncc3)C2)cc1 (configuration not stated),-4.01% (inactive)
5,Cc1ccc(Cn2cc(C(=O)NN)c(=O)c3ccc(F)cc32)cc1,-3.85% (inactive)
6,COc1ccc(Nc2nc(N)nc(CSC(=S)N3CCC(C)CC3)n2)cc1,47.2% (active)
7,COc1ccc(NC(=O)CNC(=O)Cc2ccccc2)cc1OC,-3.3% (inactive)
8,COc1ccc(C2NC(=O)C(=O)/C2=C(\O)c2ccc(Cl)cc2)cc1OC (configuration not stated),-4.04% (inactive)
9,CCCC1=Nc2cc(C(=O)NCc3ccco3)ccc2Sc2ccccc21,12.1% (inactive)
10,CC(=O)C1=C(O)C(=O)N(c2ccc(S(N)(=O)=O)cc2)C1c1ccccc1F (configuration not stated),-0.999% (inactive)
11,Brc1ccc(Nc2c3c(nc4ncnn24)CCC3)cc1,-7.39% (inactive)
12,N#CC1=C(N)Oc2c(sc3ccccc23)C1c1ccco1 (configuration not stated),28.9% (active)
13,CC(=O)c1cccc(NC(=O)CN2C(=O)c3cccnc3Oc3ccc(Cl)cc32)c1,8.12% (inactive)
14,CCOc1ccc(C(=O)CCN2CCOCC2)cc1,9.26% (inactive)
15,CCc1c(C)sc(NC(=O)c2ccc(Br)o2)c1C(=O)OC,5.7% (inactive)
16,Cc1scc(C(=O)NNC(=S)NCC(C)C)c1C,-0.894% (inactive)
17,CCN(c1ccc(NC(=O)COC(=O)CCc2nc3ccccc3n2-c2ccccc2)cc1)C(C)C,6.5% (inactive)
18,COc1ccc(C2CC(c3cccs3)=NN2C(=O)CCC(=O)O)cc1OC (configuration not stated),-0.943% (inactive)
19,Cc1ccc(C(=O)OCC(=O)NC(=O)Cc2ccccc2)c(O)c1,4.77% (inactive)
20,COCc1cc(=O)oc2cc(NS(=O)(=O)c3ccc(C)cc3)ccc12,2.21% (inactive)
21,COC(=O)C1=C(O)/C(=C/c2ccc(OCC(=O)Nc3ccccc3)cc2)N=C1C,-5.16% (inactive)
22,COc1ccccc1OCc1ccc(C(=O)N2CCN(C)CC2)o1,1.3% (inactive)
23,C/C(=N/NC(=O)c1ccncc1)c1ccc2c(c1)OCO2,0.639% (inactive)
24,COC(=O)c1cn(C(=O)c2ccc(Cl)cc2)c2ccccc12,10.5% (inactive)
25,Cc1nc2ccccc2cc1C(=O)N/N=C/c1ccc([N+](=O)[O-])cc1,-1.28% (inactive)
26,COc1ccccc1CSc1ncc(-c2ccc([N+](=O)[O-])cc2)[nH]1,29.2% (active)

row,SMILES,max response
1,O=C(Nc1cccc(Br)c1)c1ccc2snnc2c1,26.9% (active)
2,O=C(Nc1ccc2c(c1)OCO2)c1sc2cc(Cl)ccc2c1Cl,2.36% (inactive)
3,COc1cc(N2C(=O)CSC2=S)cc(OC)c1OC,-3.84% (inactive)
4,COc1ccc(-c2nc(CS(=O)(=O)CC(=O)NCc3cccc(Br)c3)c(C)o2)cc1,6.41% (inactive)
5,O=c1cc(CCl)nc2scc(-c3ccccc3)n12,3.02% (inactive)
6,COc1ccc(N=C(C)c2sc3ccccc3c2O)cc1,43.2% (active)
7,COCCNC(=O)c1ccc2nc(Cc3ccc(OC)c(OC)c3)oc2c1,32% (active)
8,CCn1c(SCc2ccccc2)nc2cc(OC)c(OC)cc2c1=O,0.431% (inactive)
9,O=C(c1cccs1)N(C(=O)c1cccs1)c1ccccn1,21.4% (active)
10,CCN1CCc2nc(NC(=O)c3cc(F)c(F)cc3Cl)sc2C1,18.8% (active)
11,Cc1ccc(N=Cc2c(O)cc(C)oc2=O)c(C)c1,-0.907% (inactive)
12,O=C(Nc1nnc(-c2ccccc2F)s1)c1ccccc1F,17.9% (active)
13,CCn1c(C)c(C)c2cc(C(=O)N3CCN(c4cccc(C)c4C)CC3)ccc21,-3.95% (inactive)
14,C/C(=N\NC(=O)Cc1ccccc1[N+](=O)[O-])c1cccnc1,-0.525% (inactive)
15,CNC(=O)N1c2ccccc2C=Cc2ccccc21,-2.75% (inactive)
16,COc1ccc(C(=O)NC2CC(C)(C)Cc3c2cnn3-c2ccccc2C)o1 (configuration not stated),-0.937% (inactive)
17,COC(=O)c1ccc(COc2ccc(/C=C/C(=O)c3ccc(OC)c(CSCC(=O)O)c3)cc2OC)cc1,16.2% (active)
18,COC(=O)N/N=C/c1cn(CCCOc2ccc(C)cc2)c2ccccc12,44.1% (active)
19,CC1=NN(/C(=N\c2nnc(C)s2)Nc2ccccc2)[C@H](c2ccc(C)cc2)S1,-0.911% (inactive)
20,Cc1ccc(SCC(=O)NNC(=O)c2ccc(S(C)(=O)=O)cc2)cc1,5.01% (inactive)
21,O=C1NC(c2cccc(Cl)c2)Nc2ccccc21 (configuration not stated),16% (active)
22,Cc1ccc(C(=O)NC(C)c2ccccc2)cc1Br (configuration not stated),12.6% (inactive)
23,O=C(Nc1ccc(CSc2ccccc2)cc1)c1ccc(CN2CCOCC2)cc1,-1.82% (inactive)
24,Cc1ccc(-c2noc(CSc3nnc(-c4ccncc4)n3-c3ccc(F)cc3)n2)cc1,0.685% (inactive)
25,O=C(Nc1ccccc1)c1cc2ccccc2[nH]1,42.1% (active)
26,Cc1nnc(SCc2nc3ccccc3nc2C)s1,-3.4% (inactive)

row,SMILES,max response
1,CC(=O)NCCC(=O)Nc1cc(S(=O)(=O)N2CCCCC2)ccc1Oc1cccc(C)c1,-3.52% (inactive)
2,COc1ccc(-c2nc3ccccc3n2CCC(C)C)cc1OC,-2.09% (inactive)
3,CCC1(CC)NC(=O)N(CC(=O)OCC(=O)NC(=O)c2ccccc2)C1=O,-1.66% (inactive)
4,CC1CCCN(CCOCCOc2ccccc2-c2ccccc2)C1 (configuration not stated),-1.97% (inactive)
5,O=C(NC(=O)c1ccccc1)NC(=O)c1ccccc1,8.89% (inactive)
6,Cc1cccc(NC(=O)c2ccc3ccccc3n2)n1,56.4% (active)
7,COc1ccc(NC(=O)c2cccc(Cl)c2)c[n+]1[O-],-3.34% (inactive)
8,Cc1cc2c(cc1C)N(Cc1ccccc1)C1=NCCCN12,-2.27% (inactive)
9,COc1ccc(Cl)cc1NC(=O)[C@@H]1CCCN1C(=O)c1cccs1,4.64% (inactive)
10,CC(C)c1ccc(OCC(=O)N2CCCN(C)CC2)cc1,14.8% (inactive)
11,COc1ccc(C(=O)NC2CC(C)(C)Cc3c2cnn3-c2ccccc2)c(OC)c1 (configuration not stated),0.758% (inactive)
12,COc1ccc(C(C(=O)NCc2ccccc2)N(Cc2cccs2)C(=O)c2cnccn2)cc1 (configuration not stated),0.798% (inactive)
13,Cn1cnc2c1c(=O)n(Cc1ccccc1C#N)c(=O)n2C,7.66% (inactive)
14,COc1ccccc1/C=N\Nc1cc(C)nc(-n2nc(C)cc2C)n1,-2.45% (inactive)
15,CC1Cc2ccccc2N1C(=O)CSc1nc2ccccc2o1 (configuration not stated),42.4% (active)
16,COC(=O)c1ccc(NCC(=O)N2CCCCCC2)cc1,19.4% (active)
17,O=C1COc2ccc(NC(=O)N3CCN(c4ccc(F)cc4)CC3)cc2N1,-3.27% (inactive)
18,Cc1cccnc1NC(=O)CSc1nnc(COc2ccc(C(C)C)cc2)n1C,-8.69% (inactive)
19,CC(=NCc1ccc2c(c1)OCO2)c1c(O)[nH]c(=O)[nH]c1=O,-1.94% (inactive)
20,O=C(Nc1ccccc1C(F)(F)F)c1cc(-c2ccc(O)cc2)on1,37.9% (active)
21,CC(C)N(C(=O)c1ccc(-c2ccccc2F)cc1)C(C)C,-2.02% (inactive)
22,O=C(O)CCCc1ccccc1,-4.62% (inactive) and -1.89% (inactive)
23,COc1ccc(CCc2nc(-c3cccs3)no2)cc1,67.2% (active)
24,COc1ccccc1Oc1ccc(N/C=C2/CCCC2=O)cc1,15.4% (active)
25,COc1cccc(C(O)Cc2nc3ccccc3n2C)c1OC (configuration not stated),20.6% (active)
26,CS(=O)(=O)c1ccc2nc(NC(=O)C3CCCCC3)sc2c1,9.31% (inactive)

row,SMILES,max response
1,CCc1nc(SCC(=O)NNC(=O)c2ccc(C)cc2)c2ccccc2n1,-3.44% (inactive)
2,COc1cc(NC(=O)NCC2CCN(Cc3ccc(C)cc3)CC2)cc(OC)c1OC,-2.97% (inactive)
3,CCOC(=O)C1CCN(C(=O)Nc2ccc(Cl)cc2)CC1,12.6% (inactive)
4,O=C(O)CCc1cccnc1,2.51% (inactive)
5,CCC(=O)Nc1ccc(C(=O)Nc2cc(C)on2)cc1,17.5% (active)
6,NS(=O)(=O)c1ccc(NC(=O)COC(=O)c2ccc(Cl)nc2)cc1,-4.06% (inactive)
7,COc1ccc(CN(C)C(=O)Cc2c[nH]c3ccccc23)c(OC)c1OC,-1.59% (inactive)
8,O=C(CN1CCN(S(=O)(=O)/C=C/c2ccccc2)CC1)Nc1ccc(N2CCOCC2)cc1,-1.05% (inactive)
9,Cc1ccc(F)cc1NC(=O)c1ccc2c(c1)OCO2,25.6% (active)
10,CCCc1nc2c(c(=O)c3ccccc3n2C)c(=O)n1-c1cc(C)cc(C)c1,-0.943% (inactive)
11,CC(=O)N1CCCc2cc(S(=O)(=O)N3CCCC(C(=O)N4CCN(c5cccc(Cl)c5)CC4)C3)ccc21 (configuration not stated),8.4% (inactive)
12,Cc1ccc(CN2CCC(n3nccc3NC(=O)CCCc3ccccc3)CC2)o1,2.06% (inactive)
13,COc1ccc(N2CCN(C(=O)CCSCc3ccccc3F)CC2)cc1,7.14% (inactive)
14,O=C(Cc1ccccc1)NCc1ccc(F)cc1,42.5% (active)
15,Cc1cccc(-n2cnc(C(=O)NNC(=S)Nc3ccccc3)c2)n1,-0.715% (inactive)
16,COc1ccc(-c2nonc2NC(=O)c2oc3ccc(F)cc3c2C)cc1OC,4.29% (inactive)
17,CCc1ccccc1S(=O)(=O)Cc1ccc(C(=O)NCCc2ccccc2)o1,16% (inactive)
18,O=C(C1CCN(c2nnc(-n3cccc3)s2)CC1)N1CCc2ccccc2C1,-2.9% (inactive)
19,Cc1cccn2cc(-c3cccc(S(=O)(=O)N4CCCCC4)c3)nc12,15.4% (active)
20,CCOc1ccc(C(CC(=O)O)NC(=O)Cc2ccccc2)cc1OC (configuration not stated),-1.44% (inactive)
21,CCOc1ccc(N2C(=O)/C(=C/c3ccc(C)o3)N(C)C2=S)cc1,-2.62% (inactive)
22,Cc1ccc(Cn2nnc3c(=O)[nH]c(C4CCN(S(=O)(=O)/C=C/c5ccccc5)CC4)nc32)cc1,-2.92% (inactive)
23,COc1ccc(CCNC(=O)C2CC3Cn4c(nc5cc(C)c(C)cc54)C3N2C)cc1 (configuration not stated),-2.66% (inactive)
24,COc1ccc(C(=O)Nc2ccccc2C(=O)N/N=C/c2ccccc2OC)cc1,17.9% (inactive)
